Reference: PubChem BioAssay (NCATS)
Inconclusive results are not listed. The source made the active and inactive calls. Calls come from the whole dose curve; as a rule, active = well fitted cell-killing curve with a large enough effect; inconclusive = small, poorly fitted or top-dose-only effect, or effect the other way; inactive = flat fitted curve, though single readings scatter.

How the values were obtained:
Assay in all cases: Primary qHTS to identify gynecologic anti-cancer compounds using libraries of approved drugs and bioactive compounds (AID 1345084); note: nearly all actives have a fitted effect of over 55% in size
Conditions in all cases: Gynecologic cancer cell panel viability, ATPlite luminescence, 48 h; series mostly up to 57.5 µM
SKOV3 = system: SKOV3
Outline: (§1)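 Cells, 1,000 per well, were allowed to settle for 16 h at 37 C before compound addition. Five concentrations were tested for 48 h, and viability was read by ATPlite luminescence after 15 min at room temperature.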

Tov-21-G = system: Tov-21-G
Outline: as §1

Tov112D = system: Tov112D
Outline: as §1
% is set by controls: 0 for no effect and ±100 for the full control effect.

COc1cc(CCc2ccc(OCC=C(C)C)cc2)cc(OC)c1OC
inactive: Potency (SKOV3) | Potency (Tov-21-G) | Potency (Tov112D)

O=C(NCCN1CCN(c2cccc3ccc(O)cc23)CC1)c1ccc(F)cc1
inactive: Potency (SKOV3) | Potency (Tov-21-G) | Potency (Tov112D)

C=C(C)C1=C[C@@]2(C)C(=CC1=O)CC[C@@H](O)[C@@H]2C
inactive: Potency (SKOV3) | Potency (Tov-21-G) | Potency (Tov112D)

CCC(C)C(=O)Oc1cc(C)ccc1C1(COC(=O)C(C)C)CO1 (stereo not drawn)
inactive: Potency (SKOV3) | Potency (Tov-21-G) | Potency (Tov112D)

CC[C@H](C)/C=C(C)/C=C/C1=CC2=C(Cl)C(=O)[C@](C)(O)[C@H](OC(C)=O)[C@H]2CO1
inactive: Potency (SKOV3) | Potency (Tov-21-G) | Potency (Tov112D)

O=S(=O)(Nc1ccccc1N1CCCCC1)c1ccc(Cl)s1
inactive: Potency (SKOV3) | Potency (Tov-21-G) | Potency (Tov112D)

CC(=O)OC1C(OC(=O)c2ccccc2)C2C(C)(C)CCC(OC(C)=O)C2(C)C23CCC(C)(C2)C(=O)CC13 (stereo not drawn)
inactive: Potency (SKOV3) | Potency (Tov-21-G) | Potency (Tov112D)

CC[C@H]1OC(=O)[C@H](C)[C@@H](O[C@H]2C[C@@](C)(OC)[C@@H](O)[C@H](C)O2)[C@H](C)[C@@H](O[C@H]2O[C@H](C)C[C@H](N(C)C)[C@H]2O)[C@](C)(O)C[C@@H](C)C(=O)[C@H](C)[C@@H](O)[C@]1(C)O
inactive: Potency (SKOV3) | Potency (Tov-21-G) | Potency (Tov112D)

Cc1nc(Nc2ccc(F)cc2)nc(N2CCc3ccccc3C2C)c1C (stereo not drawn)
inactive: Potency (SKOV3) | Potency (Tov-21-G) | Potency (Tov112D)

CN1CCN(C(=O)CN[C@@H]2C[C@H]2c2ccc(OCc3ccccc3)cc2)CC1
inactive: Potency (SKOV3) | Potency (Tov-21-G) | Potency (Tov112D)

C[C@@H](NC(=O)c1ccc(C#Cc2cccc(F)c2)cn1)C(C)(C)O
inactive: Potency (SKOV3) | Potency (Tov-21-G) | Potency (Tov112D)

Cc1ccc(-c2c(C(=O)CCl)n(CCCO)c3ncnc(N)c23)cc1
inactive: Potency (SKOV3) | Potency (Tov-21-G) | Potency (Tov112D)

CC(=O)[C@H]1CC[C@H]2[C@@H]3CC=C4C[C@@H](OS(=O)(=O)O)CC[C@]4(C)[C@H]3CC[C@]12C
inactive: Potency (SKOV3) | Potency (Tov-21-G) | Potency (Tov112D)

COc1cccc(CN(C(=O)CC(C)(C)C)[C@H]2C[C@H](C(=O)N3CCNCC3)N(Cc3ccc4c(c3)OCO4)C2)c1
inactive: Potency (SKOV3) | Potency (Tov-21-G) | Potency (Tov112D)

O=C(NCCCc1ccccc1)C1CCC(CNS(=O)(=O)c2cccc3nsnc23)CC1 (stereo not drawn)
inactive: Potency (SKOV3) | Potency (Tov-21-G) | Potency (Tov112D)

C/C=C/C1=CC2=C(CO1)C(=O)C(C)(OC(=O)c1c(C)cc(O)cc1OC)C(O)C2 (stereo not drawn)
inactive: Potency (SKOV3) | Potency (Tov-21-G) | Potency (Tov112D)

CC(F)(F)CN1CCOc2c(nn(-c3ccccc3Cl)c2-c2ccc(Cl)cc2)C1=O
inactive: Potency (SKOV3) | Potency (Tov-21-G) | Potency (Tov112D)

O=[N+]([O-])c1cn2c(n1)OC[C@@H](OCc1ccc(-c3ccc(OC(F)(F)F)cc3)nc1)C2
inactive: Potency (SKOV3) | Potency (Tov-21-G) | Potency (Tov112D)

COc1ccc(-c2cnc3c(-c4cccc5ncccc45)cnn3c2)cc1
inactive: Potency (SKOV3) | Potency (Tov-21-G) | Potency (Tov112D)

CC(=O)N[C@H]1[C@H](O[C@H]2CC[C@@]3(C)C(CC[C@]4(C)C3CC=C3C5CC(C)(C)CC[C@]5(C(=O)O)C(O)C[C@]34C)C2(C)C)O[C@H](CO[C@@H]2O[C@H](C)[C@H](O)[C@H](O)[C@H]2O[C@@H]2OC[C@@H](O)[C@H](O)[C@H]2O)[C@@H](O)[C@@H]1O (stereo partly drawn)
inactive: activity change, negative = cytotoxicity (SKOV3) -11.9% [at 11.6 µM] | activity change, negative = cytotoxicity (Tov-21-G) -0.865% [at 11.6 µM] | activity change, negative = cytotoxicity (Tov112D) -1.59% [at 11.6 µM]

CC1(C=O)CCCC2(C)C1CCC13CC(CO)C(CCC12)C3 (stereo not drawn)
inactive: Potency (SKOV3) | Potency (Tov-21-G) | Potency (Tov112D)

Cc1nc(N2CCN(C(=O)c3ccco3)CC2)c2c3c(sc2n1)CCCC3
inactive: Potency (SKOV3) | Potency (Tov-21-G) | Potency (Tov112D)

C=C1C(=O)OC2C=C(C)CC/C=C(\CO)CC(O)C12 (stereo not drawn)
inactive: Potency (SKOV3) | Potency (Tov-21-G) | Potency (Tov112D)

C[C@H]1CC[C@@]2(OC1)O[C@H]1CC3C4CC[C@H]5C[C@@H](O)CC[C@]5(C)C4=CC(=O)[C@]3(C)[C@H]1[C@@H]2C (stereo partly drawn)
inactive: Potency (SKOV3) | Potency (Tov-21-G) | Potency (Tov112D)

O=C1c2ccc(Nc3ccc(F)cc3F)cc2CCc2ccc(OCC(O)CO)cc21 (stereo not drawn)
inactive: Potency (SKOV3) | Potency (Tov-21-G) | Potency (Tov112D)

COc1ccccc1N1CCN(c2ncnc3n[nH]c(Br)c23)CC1
inactive: Potency (SKOV3) | Potency (Tov-21-G) | Potency (Tov112D)

CC(=O)OC1C(=O)C2C3OCC4=C3[C@@](C)(CC[C@@H]4O)CC[C@]2(C)[C@H]1C(C)C (stereo partly drawn)
inactive: Potency (SKOV3) | Potency (Tov-21-G) | Potency (Tov112D)

Clc1ccc(Nc2nc3ccccc3c3nc(C4CCCCC4)[nH]c23)cc1Cl
inactive: Potency (SKOV3) | Potency (Tov-21-G) | Potency (Tov112D)

COc1ccc2[nH]c(=O)c3c(c2c1)OC(C)(C)C=C3
inactive: Potency (SKOV3) | Potency (Tov-21-G) | Potency (Tov112D)

CN(C)N(C)C(=O)[C@@]1(Cc2ccccc2)CCCN(C(=O)[C@@H](Cc2c[nH]c3ccccc23)NC(=O)C(C)(C)N)C1
inactive: Potency (SKOV3) | Potency (Tov-21-G) | Potency (Tov112D)

CC1(NC(=O)c2ccc(C#Cc3cccc(F)c3)cn2)COC1
inactive: Potency (SKOV3) | Potency (Tov-21-G) | Potency (Tov112D)
